D2 ag-1 = activates the human D2 dopamine receptor. activation, % at 2 µM. 340,000 compounds, 0.53% hits. HEK293 T-REx D2 cells, calcium flux agonist mode. AID 485358. P14416;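 active means activation over 3 SD above normal in the single-dose calcium agonist read, cut at about 30% in these data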; further: 0% is about no effect
Target sequence (P14416 whole entry, looked up): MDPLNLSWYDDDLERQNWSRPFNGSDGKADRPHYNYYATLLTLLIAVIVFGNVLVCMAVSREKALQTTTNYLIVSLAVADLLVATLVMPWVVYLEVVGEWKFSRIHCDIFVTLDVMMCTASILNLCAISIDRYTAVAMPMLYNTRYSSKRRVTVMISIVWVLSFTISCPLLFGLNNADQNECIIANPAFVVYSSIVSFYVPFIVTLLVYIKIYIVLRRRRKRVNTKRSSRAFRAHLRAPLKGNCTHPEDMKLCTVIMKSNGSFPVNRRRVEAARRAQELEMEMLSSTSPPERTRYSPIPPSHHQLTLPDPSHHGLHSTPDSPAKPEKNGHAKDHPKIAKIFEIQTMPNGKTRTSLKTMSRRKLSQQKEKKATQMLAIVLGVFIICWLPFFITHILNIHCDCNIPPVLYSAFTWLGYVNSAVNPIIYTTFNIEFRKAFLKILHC
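Agonism scored from kinetic calcium signal (1 read/sec, 180 s) following compound pin transfer, after a 10 s baseline. Cells: HEK293 Trex line expressing inducible D2 receptor coupled to calcium, dye-loaded after overnight culture at 30 C.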
D2 antag = antagonists of human D2 dopamine receptor; HEK293 TREx D2 cells, calcium flux, dopamine EC80; P14416; inhibition, % at 10 µM; 340,000 compounds, 2% hits; AID 485344; in the data active means inhibition above about 30%; inactive means below that, where a call was filed; further: 0% is about no effect
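Dopamine at EC80 is the agonist stimulus; test compounds precede it by 180 s. Calcium flux read kinetically in a force-coupled, inducible HEK293 T-REx D2 cell line.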
LDHA block = LDHA (human) enzyme inhibition. P00338. AID 1347041. activity change, % (values are at about 110 or 230 µM). purified LDHA, NADH/diaphorase-resazurin fluorescence; hits give low values. 480,000 compounds, 0.15% hits; in the data active means activity change below about -30%; inconclusive means mostly about -25% to -30%;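 further: plate controls were DMSO wells for no effect and wells without enzyme for full effect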
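Human LDH5 (2 nM) was incubated with 0.06 mM NADH and 0.2 mM pyruvate for 5 min at room temperature in Tris pH 7.4. Remaining NADH was coupled through diaphorase/resazurin, and resorufin fluorescence was read at 0 and 20 min.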
D2 PAM-1 = D2 dopamine receptor (human) potentiation; HEK293 T-REx D2, calcium flux, EC20 dopamine potentiation; potentiation, % at 10 µM; 340,000 compounds, 0.34% hits; AID 485347;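 active means potentiation over 3 SD above the plate norm, cut at about 30% in these data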; further: 0% is about no effect
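Calcium flux readout, no-wash dye, 1 read/s. Inducible HEK293 Trex D2 line, overnight 30 C. Compound alone 180 s (agonist flags), then EC20 dopamine, another 180 s to score potentiation.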
D2 ag-2 = human D2 receptor agonism in beta-arrestin assay; P14416; DiscoveRx PathHunter D2 beta-arrestin, luminescence, 90 min; 100% = 57 uM dopamine signal; activation, % (no concentration beside the values); 360,000 compounds, 0.084% hits; AID 624465; in the data active means activation above about 40%; inconclusive means between about 15% and that limit
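Agonist mode: compounds alone added to overnight-plated D2 PathHunter cells for 90 min at 37 C, with 57 uM final dopamine (EC100) defining full response. Beta-arrestin recruitment detected by chemiluminescent reagent, read after 1 h at ambient temperature.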
D2 PAM-2 = positive allosteric modulators of human D2 dopamine receptor | DiscoveRx D2 beta-arrestin cells, luminescence, 90 min; 100% = 57 uM dopamine signal | P14416 | 360,000 compounds, 0.23% hits | potentiation, % (test concentration not listed); in the data active means potentiation above about 50%; inconclusive means mostly about 30% to 49%
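PathHunter D2 cells, attached overnight at 37 deg C, received compound in DMSO plus dopamine at EC20 (50 nM final) for 90 min at 37 deg C. Beta-arrestin recruitment was read as luminescence after 1 h with detection reagent at ambient temperature.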
An asterisk follows results filed as active; ? = inconclusive; nt = not tested or not shown. Hits are enriched below; roughly 2.1% of the tested compounds scored in any of these assays.

SMILES	D2 ag-1	D2 antag	LDHA block	D2 PAM-1	D2 ag-2	D2 PAM-2
CCCS(=O)(=O)N1CCN(CC2CC=CCC2)CC1 (stereo not given)	-0.9	7.6	-30.9*	-2.2	1.5	-2.8
N/C(=N\OC(=O)c1cccc(Br)c1)c1ccc([N+](=O)[O-])cc1	-0.6	0.6	-12.4	-7.2	50.6*	13.6
O=C(NC(=S)N1CCOCC1)C12CCC3CC(CC(C3)C1)C2	-1.4	-16.2	4.3	31.1*	-3.6	-5.4
N#Cc1ccc(/C=C2/CCOc3ccc(Br)cc3C2=O)cc1	nt	nt	-5.1	nt	nt	nt
Cc1ccc(NC(=O)c2nc[nH]c2C(=O)NC2CCN(C(=O)OC(C)(C)C)CC2)cc1	nt	nt	-2.3	nt	-2.2	-8.1
S=C(NCC1CCCO1)N1CCN(c2nc(-c3ccccc3)cs2)CC1 (stereo not given)	1.2	66.6*	-3.5	-19.6	0.9	-15.8
COc1ccc(C(C)=O)cc1CN1CCCc2ccccc21	nt	nt	8.3	nt	nt	nt
CC1(NC(=O)c2ccccc2)CCN(CCc2cccs2)C1=O (stereo not given)	nt	nt	-3.7	-5.3	-3.2	-8.3
Cc1cc(N2CCOCC2)nc(Nc2ccc(NC(=O)Nc3cccc(Cl)c3)cc2)n1	nt	nt	9.3	nt	nt	nt
O=C(NCCN1CCN(C(=O)c2ccc(Cl)cc2)CC1)c1ccc(Cl)cc1	nt	nt	2.4	nt	nt	nt
CS(=O)(=O)N(CCc1ccccc1)CC(=O)N1CCN(Cc2ccc3c(c2)OCO3)CC1	-1.5	43.5*	-15.7	7.9	-2.6	-9.8
COc1ccc(OCc2cc(C(=O)N(C)CCC3CCOCC3)no2)c(Cl)c1	-0.9	65.2*	-0.6	-17.5	-5.8	-4.8
O=C(Nc1nc(-c2ccc3ccccc3c2)cs1)C1CCN(S(=O)(=O)c2cccs2)CC1	1.8	13.5	-30.5*	-0.3	3.2	0.4
Cc1ccc2c(c1)-c1nc(SCC(=O)Nc3cc(F)ccc3C)ncc1S(=O)(=O)N2C	nt	nt	-14.3	nt	nt	nt
O=C1c2ccccc2NC2CCCCCN12 (stereo not given)	-1.0	-0.3	-2.3	30.1*	1.0	-15.7
Cc1ccc(-c2cc(C(=O)O)c3ccccc3n2)s1	-0.4	34.2*	-0.8	-7.9	-3.1	-13.2
COc1ccc(C(=O)N2CCN(C3CCC(c4ccccc4)CC3)CC2)cc1OC (stereo not given)	0.8	-2.5	-10.3	-18.7	-3.4	-16.2
O=S(=O)(c1ccccc1)N1CCN(CCOc2ccc(F)cc2)CC1	nt	nt	-1.5	nt	-1.2	-13.7
CCn1cc([N+](=O)[O-])c(C(=O)N2N=C3/C(=C/c4cccs4)CCCC3C2c2cccs2)n1 (stereo not given)	-0.7	-5.9	4.1	42.8*	-1.8	-4.1
CCCCCC(=O)N1C[C@@H](n2cc(C3CC3)nn2)[C@H](O)C[C@@H]1c1ccc(C)cc1	nt	nt	-31.9*	nt	-12.3	-3.0
O=c1c2c(ncn2Cc2ccco2)n(Cc2ccccc2)c(=O)n1CC(O)c1ccccc1 (stereo not given)	nt	nt	8.4	nt	nt	nt
CC1CCc2sc(C(=O)NC3CCN(Cc4ccccc4)CC3)cc2C1 (stereo not given)	1.2	83.4*	-3.1	-30.4	-1.9	-6.0
O=C1CCCC/C1=C\Nc1ccc(O)cc1	-2.4	4.9	29.4	-1.7	8.6	10.1
CNCC(O)COc1ccccc1 (stereo not given)	0.3	3.6	1.5	22.5	-0.5	2.0
CCOCCc1nnc(NC(=O)COC)s1	-0.5	-18.5	-0.8	1.3	0.3	-9.1
SMILES	D2 ag-1	D2 antag	LDHA block	D2 PAM-1	D2 ag-2	D2 PAM-2
CC1CCN(C(=O)C(=O)N2CCN(c3nc(-c4ccco4)c4c(c3C#N)CC(C)(C)OC4)CC2)CC1	nt	nt	14.3	nt	nt	nt
COc1ccc(S(=O)(=O)N2CC(=O)Nc3ccccc32)cc1Cl	0.4	4.8	-3.1	60.1*	-3.6	-0.8
COc1ccc(C2=CC(c3ccc(Cl)cc3)n3nnnc3N2)c(OC)c1 (stereo not given)	nt	nt	-2.8	nt	nt	nt
Cc1nccn1CC(=O)N/N=C/c1cc(Br)cs1	0.5	15.2	-12.4	4.5	-3.7	-14.5
CCc1ccc2oc(C(=O)NCC(c3ccco3)N3CCCC3)cc(=O)c2c1 (stereo not given)	nt	nt	9.5	nt	nt	nt
CCN1CCN(c2nc3ccccc3nc2C(C#N)S(=O)(=O)c2ccccc2)CC1 (stereo not given)	nt	nt	-1.6	nt	nt	nt
CCN(Cc1ccccc1)Cc1ccc(OCc2ccccc2)cc1	-1.8	31.1*	-6.3	-7.9	-3.7	-68.2
Cc1ccc(Cl)cc1N1CCN(S(=O)(=O)c2c(C(=O)N3CCOCC3)c(C)n(C)c2C)CC1	0.4	37.6*	-4.3	14.5	2.0	-13.4
COc1ccc(-n2nc([N+](=O)[O-])c(=NCCc3ccc(C)cc3)n2O)cc1	-0.6	5.9	-3.6	1.2	?	70.9*
COc1ccc2c(C)c(CC(=O)N(C)C3CCS(=O)(=O)C3)c(=O)oc2c1 (stereo not given)	nt	nt	5.7	nt	nt	nt
CCOc1ccc(NC(=O)CN(C)Cc2ccc3c(c2)OCO3)cc1S(=O)(=O)N1CCCC1	0.1	58.2*	-2.5	-22.3	6.4	-1.2
O=C(O)c1cnn(-c2nc(-c3cccc([N+](=O)[O-])c3)cs2)c1C(F)(F)F	1.0	31.2*	-0.7	-5.2	-1.2	-0.3
COc1ccc(/C=N/Nc2nnc(-c3ncc[nH]3)c3ccccc23)cc1	0.1	47.4*	0.0	-19.6	-0.1	-9.4
Cc1cccc(Oc2nc3c(c(=O)n(C)c(=O)n3C)n2Cc2ccccc2F)c1	nt	nt	-0.9	nt	nt	nt
CC(OC(=O)c1ccc2c(c1)NC(=O)CS2)C(=O)NCc1ccccc1 (stereo not given)	nt	nt	2.5	nt	nt	nt
NC(=O)NNC(=S)NC12CC3CC(CC(C3)C1)C2	nt	nt	-4.6	nt	nt	nt
CN(C)c1ccc(CNc2ccccn2)cc1	-0.8	-13.0	-3.5	8.6	-2.4	-5.1
OC(CNCc1ccc(Cl)cc1)COc1ccccc1 (stereo not given)	0.8	49.0*	-19.5	-22.8	-5.7	-21.2
Cc1ncc(-c2ccc(S(=O)(=O)Nc3ccc(C)c(F)c3)cc2)o1	nt	nt	-31.2*	nt	nt	nt
CCc1ccc(NC(=O)COC(=O)c2nc3nc(C)cc(C)n3n2)cc1	-0.2	40.6*	-1.7	37.3*	0.5	-10.6
Cc1cccc(C)c1NC(=O)CN1C(=O)N(C)Cc2ccccc21	0.1	44.9*	1.2	-2.5	0.3	-2.3
O=C(Nc1ccc(Cl)cc1)C1CC2CCC1C2 (stereo not given)	nt	nt	-1.4	nt	nt	nt
CCN(CC)c1ccc(/C=N/c2sc(C)c(C)c2C#N)cc1	nt	nt	2.3	nt	nt	nt
Cc1[nH]nc2c1C(c1ccccc1C(F)(F)F)C(C#N)=C(N)O2 (stereo not given)	nt	nt	10.3	nt	nt	nt
Cc1c(C)n(C)c2ccc(C(=O)N3CCN(c4ccccc4)CC3)cc12	1.0	nt	0.8	-6.2	-2.3	1.9

From PubChem BioAssay
